GPR151 activ: activators of human GPR151, primary screen, cell-based, PathHunter beta-arrestin, luminescence. actives 1% (n = 650,000). AID 1508602, 2020. PathHunter beta-arrestin GPR151 cells. activation, % at 11.2 µM. G-protein coupled receptor 151 (Homo sapiens), Q8TDV0; in the data active = activation above about 4.9%;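 also: 0% = median of compound wells and 100% = cells with positive control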
MITF primary: MITF inhibitors, primary screen, biochemical, AlphaScreen, human. AlphaScreen MITF homodimerization, bead proximity signal. Microphthalmia-associated transcription factor (Homo sapiens), O75030. inhibition, % at 2.6 µM. actives 0.91% (n = 650,000); in the data active = inhibition above about 50%;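 also: 0% = vehicle wells with protein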
Target sequence (O75030 whole entry, looked up): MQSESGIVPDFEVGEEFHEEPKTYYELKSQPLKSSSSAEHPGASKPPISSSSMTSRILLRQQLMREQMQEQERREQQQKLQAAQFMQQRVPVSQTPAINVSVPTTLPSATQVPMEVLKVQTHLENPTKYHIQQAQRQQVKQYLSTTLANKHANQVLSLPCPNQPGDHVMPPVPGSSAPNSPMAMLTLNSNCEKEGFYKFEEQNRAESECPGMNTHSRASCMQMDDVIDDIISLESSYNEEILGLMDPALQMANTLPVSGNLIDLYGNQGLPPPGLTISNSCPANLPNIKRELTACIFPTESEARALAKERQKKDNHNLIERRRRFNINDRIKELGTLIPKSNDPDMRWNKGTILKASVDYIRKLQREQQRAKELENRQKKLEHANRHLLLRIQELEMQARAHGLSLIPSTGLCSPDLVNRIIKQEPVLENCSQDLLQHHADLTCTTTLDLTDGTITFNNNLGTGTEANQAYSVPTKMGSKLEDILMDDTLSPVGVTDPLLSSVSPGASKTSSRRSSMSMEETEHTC
TEAD-YAP inh: TEAD-YAP interaction inhibition, primary screen, TEAD-YAP interaction inhibitor project, luminescence, HEK-TIYL cells | TEAD-Gal4/YAP UAS-luciferase luminescence | inhibition, % at 9.12 µM | actives 1.4% (n = 640,000) | AID 1259422, 2018; in the data active = inhibition above about 32%;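 also: 0% = median of test compound wells and 100% = reference inhibitor wells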
FBW7 activator: FBW7 E3 ligase activators, primary screen, biochemical, AlphaScreen, human | F-box/WD repeat-containing protein 7 (Homo sapiens), Q969H0 | AlphaScreen FBW7–phospho-cyclin E peptide binding, activator screen | normalized activity (activation), % at 26.1 µM | actives 0.13% (n = 650,000); in the data active = normalized activity above about 1.9%;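 also: purified mutant Fbw7 with reduced substrate affinity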
Numbers without * were called inactive. A selection: hits, their analogues and other compounds. The true share with any hit is near 3.5%.

SMILES	GPR151 activ	MITF primary	TEAD-YAP inh	FBW7 activator
CNC(=O)C(=O)NCCC1CCCCN1S(=O)(=O)c1ccc(C)cc1 (stereo unspecified)	1.0	3.1	1.5	0.0
Cc1ccc(CNC(=O)CCCCCn2c(SCc3cc(C)ccc3C)nc3ccsc3c2=O)cc1	1.0	-6.0	-1.6	-0.1
CCN1CCN(Cc2ccc(OC)c(OCc3ccccc3)c2)CC1	-1.0	12.5	0.2	0.0
O=C(NCc1cccc(C(F)(F)F)c1)C1CCN(c2ccc(Nc3ccc(-n4ccnc4)cc3)nn2)CC1	-3.2	10.9	34.7*	0.2
Cc1ccc(OCC(=O)Nc2nccs2)c(C)c1	-7.7	4.8	93.3*	-0.3
Fc1cnc(Nc2ccc(Cn3cccn3)cc2)nc1-c1cc(N2CCOCC2)cc(C(F)(F)F)c1	2.1	7.2	-0.3	0.4
CN1CCN(Cc2cc(=O)oc3ccc4ccccc4c23)CC1	0.6	8.6	0.8	-0.1
O=C(NCc1nnc(SCc2ccccc2F)o1)c1ccc(F)cc1	0.8	3.0	60.5*	0.1
CCOCCCNCC(=O)Nc1ccc(N2CCCC2)cc1	1.5	12.7	-51.1	0.1
O=C(NCc1c(F)cccc1F)c1cn2ccsc2n1	0.0	16.0	-11.0	1.3
COc1ccc(C(=O)N2CCN3C(=O)[C@H](Cc4ccc(Cl)cc4)NC(=O)[C@H]3C2)cc1	-1.2	-14.1	-1.9	0.1
CNC(=O)c1ccccc1Nc1cc(Nc2ccc(-c3cncnc3)cc2)ncc1C(F)(F)F	0.9	8.5	32.3*	0.0
CCCCC(=O)Nc1cccc(NC(=O)COc2ccc(Br)cc2)c1	-1.2	12.3	-8.4	-0.4
C/C(CC(C)C)=N/NC(=O)c1ccc(Br)cc1	0.0	-15.8	-15.5	0.1
CCc1nnc(NC(=O)C(=O)NCCO)s1	1.1	4.0	8.2	-0.3
Cc1ccc(S(=O)(=O)NCc2ccncc2)cc1	0.2	0.7	41.2*	0.0
COc1cccc(CN2CCN(S(C)(=O)=O)CC2)c1	0.7	-3.9	11.8	0.1
CCOc1ccc2nc(N3CCC(C(=O)Nc4ccc(OC)cc4)CC3)sc2c1	1.7	7.6	8.6	-0.1
O=C(Nc1cccc2ccccc12)c1ccccc1I	1.5	-0.6	4.2	0.0
Cc1cc(C)nc(/N=C(\NC(=O)COc2ccc(Cl)cc2)Nc2ccccc2)n1	0.6	-0.6	-4.6	-0.1
CCOC(=O)c1c(N)sc(C(=O)Nc2ccccc2)c1C	-4.6	3.5	32.4*	0.2
COCCCNC(=O)c1cccn2c(=O)c3cc4ccccc4cc3nc12	0.6	-4.9	35.7*	0.1
CCOc1ccc(OC)cc1/C=N/NS(=O)(=O)c1ccc(Cl)cc1	0.4	11.1	64.5*	0.1
Cc1ccccc1OCCCC(=O)Nc1nnc(C(C)C)s1	1.5	-13.7	6.5	0.1
c1ccc(-n2cnc3c(NCc4nc5ccccc5[nH]4)nc(-c4csc5ccccc45)nc32)cc1	-1.0	-3.0	-10.4	6.9*
SMILES	GPR151 activ	MITF primary	TEAD-YAP inh	FBW7 activator
Cc1ccc2nc3nc(NCC4CCCO4)c(C(=O)NCc4cccnc4)cc3c(=O)n2c1 (stereo unspecified)	0.4	-0.8	-6.1	-0.2
CC(=O)Nc1ccc(NC2=C/C(=N/S(=O)(=O)c3ccccc3)c3ccccc3C2=O)cc1	0.3	33.3	99.0*	-0.5
O=C(c1ccc2c3c(cccc13)CC2)N1CCc2ccccc21	-1.5	8.6	-1.6	0.0
CC(=O)NC1=NC(=O)/C(=C/c2cc(C)n(-c3ccc4c(c3)OCO4)c2C)S1	0.5	1.7	4.0	-0.1
CCC(=O)C(C#N)c1nnc(-c2ccccc2)s1 (stereo unspecified)	-3.4	-0.5	37.3*	0.5
O=C(/C=C/Nc1ccccc1F)c1ccccc1	-4.9	11.5	60.6*	-0.1
COc1ccc(CCC(=O)Nc2sc3c(c2C(N)=O)CCC(C)C3)cc1 (stereo unspecified)	0.0	2.6	7.7	-0.4
N[C@H](Cc1ccc(I)cc1)C(=O)O	-1.4	5.1	-3.6	0.0
O=C(NN1C(=O)CCC1=O)c1ccccc1O	3.3	-17.2	47.0*	-0.1
Oc1ccc(Br)cc1CNc1nc2ccccc2[nH]1	0.3	74.1*	-10.4	0.0
Cc1ccc(C)c(NC(=O)CN(C)S(=O)(=O)c2cnc[nH]2)c1	0.0	4.0	0.6	0.1
CCCCOC(=O)c1cccc(NC(=O)c2ccc(C(C)(C)C)cc2)c1	1.2	-7.1	52.1*	0.1
COc1ccc(CNC(=O)C2CC(c3ccccc3OC)=NO2)cc1 (stereo unspecified)	-0.8	-1.0	48.0*	-0.1
COCC(C)n1c(C)cc(C(=O)CSc2nc3ccccc3[nH]2)c1C (stereo unspecified)	3.2	8.2	40.1*	-0.1
Cc1cnc(N2CCOCC2)nc1Nc1ccc(N2CCOCC2)cc1	-0.8	15.0	5.2	-0.1
Cc1nc2ccccn2c1-c1csc(Nc2ccc(Cl)cc2)n1	0.4	7.6	43.6*	-0.1
O=C(O)c1ccc(/C=N/Nc2nc3ccccc3s2)cc1	-8.1	4.4	-64.2	-0.1
COc1ccc(C(=O)NC(=S)Nc2cccc(OC)c2)cc1	-0.1	-16.3	-56.1	-0.1
CCOC(=O)[C@H](Cc1ccccc1)NC(=O)CCCCCN1C(=O)c2ccccc2C1=O	-1.8	-4.9	-11.3	0.0
CCOC(=O)c1sc(N)c(C#N)c1CSc1nnc(-c2ccco2)o1	0.5	6.4	-12.1	0.0
CCCCC(=O)NC(c1ccc(OC)c(OC)c1)c1cc([N+](=O)[O-])c2cccnc2c1O (stereo unspecified)	2.1	51.0*	-7.7	-0.2
CCOC(=O)C1(Cc2ccccc2)CCN(Cc2ccncc2)CC1	0.2	5.3	3.3	0.0
CC1CCc2nc(NC(=O)CSc3nc4ccccc4o3)sc2C1 (stereo unspecified)	2.0	0.8	66.6*	-0.1
O=C(CN1C(=O)C2CCCN2C(=O)c2ccccc21)Nc1ccc(F)cc1 (stereo unspecified)	-0.8	0.7	3.0	0.5
CN(CCc1ccccn1)Cc1cccc(Br)c1	1.2	47.9	-11.1	0.2
SMILES	GPR151 activ	MITF primary	TEAD-YAP inh	FBW7 activator
COc1ccccc1NC(=S)Nc1ccc(N2CCOCC2)cc1	-2.2	17.9	33.4*	-0.1
Cc1ccc(S(=O)(=O)N2CCCCC2CCNC(=O)C(=O)NCc2ccccc2)cc1 (stereo unspecified)	1.1	3.3	45.7*	0.3
Cc1ccc2cc3c(N)c(C(=O)Nc4ccc5c(c4)OCCO5)sc3nc2c1	-0.5	8.8	70.8*	-0.1
COC(=O)CN(c1cc(OC)ccc1OC)S(=O)(=O)c1ccc(C)cc1	2.0	2.9	43.9*	-0.1
Cc1cccc(C)c1-n1c(SCc2ccccc2F)nc2c(sc(=S)n2-c2c(C)cccc2C)c1=O	1.7	0.1	40.9*	-0.2
COc1ccc(C(=O)c2oc3ccc(N)cc3c2C)cc1	1.5	-5.2	51.8*	0.5
COc1ccc(CCNc2nc(Nc3cccnc3)nc3c2ncn3-c2ccsc2)cc1	-2.6	-10.4	64.8*	-0.1
Cn1cnnc1SCC(=O)Nc1nnc(-c2ccccc2)s1	-1.6	-7.3	-45.0	-0.1
CCCCCOC(=O)CSc1nc(N)c2c3c(sc2n1)CCCC3	-1.1	0.8	-5.1	-0.1
